A549 viability: A549 cytotoxicity, counter-screen for Nrf2 inhibitors | A549 ARE-Fluc cells, CellTiter-Fluor viability, 18-24 h | Potency, µM (top dose mostly 46 µM), usual class: inhibitors | 390,000 tested, 0.16% active | AID 504648
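Cytotoxicity counterscreen: CellTiter-Fluor fluorescence was measured in A549 ARE_Fluc cells after 18-24 h of compound exposure in a concentration series. The subsequent BugLite luminescent read reports ARE-luciferase activity.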
LDHA block: blocks human lactate dehydrogenase A. activity change, % (values are at about 110 or 230 µM). 480,000 tested, 0.15% active. P00338. purified LDHA, NADH/diaphorase-resazurin fluorescence; hits give low values; in the data active = activity change below about -30%; inconclusive = mostly about -25% to -30%
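Remaining NADH was detected by diaphorase (0.133 mg/mL) converting 37 µM resazurin to fluorescent resorufin, read at 0 and 20 minutes. The preceding 5-minute room-temperature reaction used 2 nM LDHA, 0.2 mM sodium pyruvate and 0.06 mM NADH at pH 7.4.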
mIDH1 inhibitor: human IDH1 R132H inhibition; O75874; IDH1-R132H enzyme, NADPH consumption, diaphorase/resazurin fluorescence; Potency, µM (top dose mostly 76.6 µM), actives largely listed as inhibitors; 390,000 tested, 0.093% active; AID 602179; also: nearly all actives have a fitted effect of over 65% in size
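IDH1-R132H (0.5 ug/mL) preincubated 30 min with compound, then NADPH (0.016 mM) and alpha-KG (2 mM) added; 80 min at RT, pH 7.5. Remaining NADPH coupled via diaphorase/resazurin to fluorescence (540/590 nm); concentration-response curves normalized to no-enzyme control.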
Nrf2 inh: Nrf2 pathway inhibition | A549 ARE-Fluc reporter, luciferase luminescence, 18-24 h | Potency, µM (top dose mostly 46 µM), usual class: inhibitors | 360,000 tested, 2.1% active; also: nearly all actives have a fitted effect of over 60% in size
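A549 ARE_Fluc cells, 5000/well, 5% FBS OPTI-MEM; compounds in dose-response, 18-24 h at 37 °C/5% CO2; CellTiter-Fluor viability read (Ex 405/Em 525), then BugLite luciferase luminescence = Nrf2 activity.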
12-LOX inh: inhibitors of human 12S-lipoxygenase ALOX12. purified 12hLO, xylenol orange hydroperoxide absorbance. AID 1671190. Potency, µM (doses to about 108 µM), actives largely listed as inhibitors. 580,000 tested, 1.1% active
Target sequence (P18054 whole entry, looked up): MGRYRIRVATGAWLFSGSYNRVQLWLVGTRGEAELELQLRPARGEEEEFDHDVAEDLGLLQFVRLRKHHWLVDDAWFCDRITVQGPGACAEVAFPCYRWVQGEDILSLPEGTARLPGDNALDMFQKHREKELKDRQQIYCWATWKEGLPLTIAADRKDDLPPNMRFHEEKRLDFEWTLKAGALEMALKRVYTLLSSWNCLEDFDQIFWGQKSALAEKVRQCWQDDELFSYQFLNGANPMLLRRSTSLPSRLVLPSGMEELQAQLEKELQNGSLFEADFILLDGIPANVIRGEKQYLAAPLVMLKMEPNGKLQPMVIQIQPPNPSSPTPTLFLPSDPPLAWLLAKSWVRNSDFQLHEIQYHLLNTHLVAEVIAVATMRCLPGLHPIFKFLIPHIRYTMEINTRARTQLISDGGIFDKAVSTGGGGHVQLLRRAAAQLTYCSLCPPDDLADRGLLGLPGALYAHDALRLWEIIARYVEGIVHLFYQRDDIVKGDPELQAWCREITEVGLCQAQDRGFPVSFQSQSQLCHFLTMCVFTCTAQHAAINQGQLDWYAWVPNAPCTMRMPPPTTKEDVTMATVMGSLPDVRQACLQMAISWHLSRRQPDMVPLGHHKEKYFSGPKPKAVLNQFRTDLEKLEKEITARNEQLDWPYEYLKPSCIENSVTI
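Hydroperoxide product was detected by ferrous iron/xylenol orange as the 573 to 405 nm absorbance ratio. Arachidonic acid at 40 uM (final) was turned over for 30 min at room temperature by 150 nM human 12hLO, pH 7.0 Hepes buffer, after 15 min compound preincubation.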
Nrf2 ARE act: Nrf2 pathway activation; AREc32 ARE-luciferase reporter (MCF7-derived line), luminescence, 24 h; Potency, µM (titrated, usually from 46.1 µM), hits mostly activators; 410,000 tested, 0.31% active; AID 624171; also: nearly all actives have a fitted effect of over 65% in size
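Steps: seed AREc32_Fluc cells (1000/well, 5% FBS OPTI-MEM); incubate overnight at 37 deg C; add 23 nL compound; incubate 24 hr; add Steady-Glo; hold 30 min RT; read luminescence.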
Of the large screens only hits and unclear results are named; the others gave an inactive call; ! = not confirmed by another sample. Sampled rows, rich in hits. Any-hit rate of the full collection: about 2.7%. Unless noted, calls follow the shape of the dose curve; as a rule, active = well fitted curve in the direction sought with a large enough effect; inconclusive = small, poorly fitted or top-dose-only effect, or another doubt; inactive = no such curve, though single readings can be large; an effect the other way counts as inactive or inconclusive.

CNC(=O)c1cccc(NC(=O)c2ccc(N(C)C)cc2)c1	none (no result: A549 viability, mIDH1 inhibitor, Nrf2 inh, Nrf2 ARE act)
O=C(C1=C[C@H](c2ccc(Br)cc2)C[C@H](OCc2ccc(CO)cc2)O1)N1CCN(Cc2ccc3c(c2)OCO3)CC1	Nrf2 inh inconclusive
COc1ccccc1Cc1c(-c2ccco2)nc2ccc(Br)cn12	12-LOX inh 18µM, Nrf2 ARE act inconclusive (no result: A549 viability, mIDH1 inhibitor, Nrf2 inh)
O=C(NC(=S)Nc1ccc(-c2ccccc2)cc1)c1ccccc1	12-LOX inh inconclusive
COc1cccc(-c2nc(C(=O)NCC3CCCO3)cc3c2[nH]c2ccccc23)c1 (stereo not drawn)	Nrf2 inh 20.6µM
COCCN=C1Sc2nc3c(C)cccc3cc2CN1Cc1ccco1	12-LOX inh 31.6µM
CCC1(N2CCN(S(=O)(=O)c3ccc(F)c(C)c3)CC2)CCN(C(=O)C(C)C)C1 (stereo not drawn)	none (no result: A549 viability, LDHA block, mIDH1 inhibitor, Nrf2 inh, Nrf2 ARE act)
O=C(Nc1cccc(Br)c1)c1ccc(CN2CCc3ccccc3C2)cc1	Nrf2 inh 8.2µM
O=C(N/N=C/c1ccc(Br)s1)c1cccc(Cl)c1	none (no result: A549 viability, mIDH1 inhibitor, Nrf2 inh, Nrf2 ARE act)
O=C(COC(=O)c1cc([N+](=O)[O-])ccc1N1CCOCC1)Nc1cccc(F)c1	A549 viability 4.6µM, Nrf2 inh inconclusive, 12-LOX inh inconclusive
CCOc1ccc(CNC(=O)c2ccc(-c3nc(CS(=O)(=O)c4ccccc4)c(C)o3)cc2)cc1	LDHA block -35.3
C=CCN(Cc1ccc(OC)c(OC)c1)C(=O)c1cc2cc(F)ccc2[nH]1	A549 viability inconclusive, Nrf2 inh 23.1µM
CC(C)c1ccc(CNc2nc(NCC3CC3)nc3ccsc23)cc1	12-LOX inh 50.1µM (no result: A549 viability, mIDH1 inhibitor, Nrf2 inh)
CCCN1CCN(C(=O)c2c(C)oc3c2CN(Cc2ccc(C)cc2)CC3)CC1	12-LOX inh 13µM (no result: A549 viability, LDHA block, mIDH1 inhibitor, Nrf2 inh, Nrf2 ARE act)
O=C(O)c1ccccc1N/N=C/c1cc(Br)cc(Br)c1O	Nrf2 inh inconclusive, 12-LOX inh 44.7µM
COc1cc(Cl)ccc1OCc1cc(C(=O)NCC(C)c2ccccc2)no1 (stereo not drawn)	none
O=[N+]([O-])c1ccc2nonc2c1Nc1ccccc1Cl	LDHA block inconclusive (no result: A549 viability, mIDH1 inhibitor, Nrf2 inh, Nrf2 ARE act)
Cc1ccc(Cc2c(-c3ccc(Br)cc3)nc3cc(C)ccn23)cc1	12-LOX inh inconclusive (no result: A549 viability, Nrf2 inh)
COc1cc(/C=C/c2ccc3cccc(OC)c3n2)c(OC(C)=O)c([N+](=O)[O-])c1	A549 viability 9.2µM, Nrf2 inh 26µM
CNC(=O)NC(=O)C(C)N1CCN(c2oc(C3CC3)nc2C#N)CC1 (stereo not drawn)	none (no result: A549 viability, mIDH1 inhibitor, Nrf2 inh, Nrf2 ARE act)
C#CCN(C)C(=O)[C@@H](C)C1CC[C@@]2(C)Cc3sc(NC(=O)C4CC4)nc3[C@@H](C)[C@@H]2[C@H]1O (stereo partly drawn)	12-LOX inh 112µM (no result: A549 viability, LDHA block, mIDH1 inhibitor, Nrf2 inh, Nrf2 ARE act)
COc1ccccc1C(=O)Oc1cc(N)n(S(=O)(=O)c2ccccc2)n1	none
COC(=O)c1sccc1NC(=O)c1ccc(C)o1	Nrf2 ARE act inconclusive
O=C(Nc1ccccn1)c1ccc(S(=O)(=O)c2ccc(Cl)cc2)cc1	Nrf2 inh 5.8µM
CCOC(=O)c1c(C)n(S(=O)(=O)c2ccc(C)cc2)c2ccc(O)c(C(=O)O)c12	12-LOX inh 56µM
Cn1c(SCC(=O)Nc2cccc(C(=O)O)c2)nnc1-c1ccc(Cl)cc1	none (no result: A549 viability, mIDH1 inhibitor, Nrf2 inh, Nrf2 ARE act)
COc1ccc2c(C(F)(F)F)cc(=S)[nH]c2c1	12-LOX inh 35.5µM (no result: A549 viability, mIDH1 inhibitor, Nrf2 inh, Nrf2 ARE act)
CCCCCNC(=O)COC(=O)c1cc2c(C)cc(C)cc2[nH]1	12-LOX inh inconclusive (no result: A549 viability, mIDH1 inhibitor, Nrf2 inh, Nrf2 ARE act)
O=C(c1ccccc1)C1CCN(c2ncc(C(F)(F)F)cc2Cl)CC1	none (no result: A549 viability, mIDH1 inhibitor, Nrf2 inh, Nrf2 ARE act)
CCOc1ccc(-c2nc(CSCC(=O)N3CCN(c4ccc(F)cc4)CC3)c(C)o2)cc1	none (no result: Nrf2 inh)
CN(C)C(=O)C(Sc1nc2cc(S(=O)(=O)N3CCCCC3)ccc2o1)c1ccccc1 (stereo not drawn)	none (no result: A549 viability, mIDH1 inhibitor, Nrf2 inh, Nrf2 ARE act)
Cc1ccc(Cc2c(-c3ccccc3)nc3ccc(Br)cn23)cc1	12-LOX inh 6.31µM (no result: A549 viability, Nrf2 inh)
O=C(c1ccccc1)c1c2c(cc3sc4ccccc4[n+]13)-c1cccc3cccc-2c13	A549 viability 16.4µM, mIDH1 inhibitor inconclusive, Nrf2 inh 20.6µM, 12-LOX inh 31.6µM
CCOC(=O)c1sc(N2C(=O)C(O)=C(C(=O)c3ccc(C)o3)C2c2cccc([N+](=O)[O-])c2)nc1C (stereo not drawn)	A549 viability inconclusive, Nrf2 inh 23.1µM, 12-LOX inh inconclusive
O=C(c1ccc(COc2ccccc2Br)o1)N1CCN(c2ccccn2)CC1	Nrf2 inh inconclusive
FC(F)(F)c1ccccc1Cc1c(-c2ccco2)nc2ccc(Br)cn12	12-LOX inh 35µM, Nrf2 ARE act inconclusive (no result: A549 viability, mIDH1 inhibitor, Nrf2 inh)
COc1ccc2nc(C)cc(SCC(=O)N/N=C/c3ccc(O)c(O)c3)c2c1	12-LOX inh inconclusive

Screening data from PubChem.
